# The campaign covered roughly 310,000 compounds. About 3,900 (1.3%) were called active.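 How the source made its calls: active means calcium-response B-score plate-corrected more than 3 library SD below zero, starting fluorescence within 5 deviations, no agonist response on first addition; inactive means the rest.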 Many of the other results were omitted from the sample, so actives are more common in it than they were.
# Molecular target: Mas-related G-protein coupled receptor member X1 (Homo sapiens) (UniProt Q96LB2)
# Experiment: antagonists of human MrgX1 receptor, primary screen, HEK293 cells, Fluo-4 calcium flux (AID 588676);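 on B-score: peak minus trough fluorescence over baseline after final BAM8-22 challenge near maximal dose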
# Details: Fluo-4, BAM8-22 antagonism, at 10 µM; stronger effect = lower value
# Mas-related G-protein coupled receptor member X1 (Homo sapiens), sequence (Q96LB2 whole entry, looked up): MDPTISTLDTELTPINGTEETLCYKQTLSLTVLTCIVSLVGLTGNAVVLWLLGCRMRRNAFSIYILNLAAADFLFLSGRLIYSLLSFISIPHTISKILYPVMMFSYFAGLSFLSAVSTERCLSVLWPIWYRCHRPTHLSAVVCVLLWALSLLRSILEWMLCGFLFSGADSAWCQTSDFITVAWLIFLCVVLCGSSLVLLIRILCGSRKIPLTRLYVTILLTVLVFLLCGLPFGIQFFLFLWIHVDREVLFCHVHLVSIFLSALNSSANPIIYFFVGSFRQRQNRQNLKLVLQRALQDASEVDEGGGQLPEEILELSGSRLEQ
row,SMILES,B-score
1,O=C(CCS(=O)(=O)c1cccc2nonc12)NCCc1ccccc1Cl,inactive
2,COc1ccc(NC(=O)CN(Cc2ccccc2)S(C)(=O)=O)cc1OC,inactive
3,CCOC(=O)c1c(C)[nH]c(=S)c(C#N)c1-c1ccccc1,-6.66 (active)
4,Oc1c(Cl)cc(Cl)c(Cl)c1Cc1c(O)c(Cl)cc(Cl)c1Cl,-8.06 (active)
5,CC1(C)CC(=O)C=C(N2CCCC2)C1,inactive
6,CCOc1ccccc1OCC(=O)Nc1ccccc1C(=O)NC1CC1,inactive
7,Cc1ccc(C(=O)C(C)OC(=O)Cc2n[nH]c(=O)c3ccccc23)cc1C (configuration not stated),inactive
8,O=C(/C(=C/c1cccc(Cl)c1)c1nc2ccccc2[nH]1)c1ccccc1,inactive
9,O=C(COC(=O)Cn1cnc2ccccc21)Nc1cccc2c1C(=O)c1ccccc1C2=O,inactive
10,COc1cc(CN(C)Cc2nc3cc(C(F)(F)F)ccc3c(=O)[nH]2)ccc1OC(F)F,inactive
11,CCOC(=O)C1C(c2ccc(Cl)cc2)NC(=S)NC1(O)C(F)(F)F (configuration not stated),inactive
12,O=C(NNc1ccccc1Cl)C(O)(c1cccc(C(F)(F)F)c1)c1cccc(C(F)(F)F)c1,inactive
13,O=C(CN1CCCCCC1)Nc1c(Cl)cc(Cl)cc1Cl,inactive
14,CC1(C)CC(=O)C(N=Nc2c(F)cccc2F)=C(O)C1,inactive
15,CCN(CC)CCNCC(=O)Nc1ccc(Oc2ccccc2)cc1,inactive
16,O=C(COc1ncnc2ccccc12)NC(=O)NCc1ccccc1,inactive
17,CN(C)S(=O)(=O)c1ccc(N2CCCC2)c(C(=O)NCc2ccccc2)c1,inactive
18,O=C(CSCc1ccc(Cl)cc1)N1CCN(Cc2ccc3c(c2)OCO3)CC1,inactive
19,COc1ccccc1CNC(=O)C1CCN(S(=O)(=O)c2ccc3c(c2)OCCO3)CC1,inactive
20,COc1cccc(CNC(=O)CN(C)S(=O)(=O)c2ccc3c(c2)c(=O)n(C)c(=O)n3C)c1,inactive
21,Cn1cccc1C(=O)NNC(=O)COc1ccc(Br)cc1,-5.34 (active)
22,CC(=O)C1C(c2cccc(Oc3ccccc3)c2)NC(=O)NC1(O)C(F)(F)F (configuration not stated),inactive
23,COc1cc(OC)c(OC)cc1/C=N/Nc1ncnc2c1[nH]c1ccc(C)cc12,inactive

row,SMILES,B-score
1,CC(C)(C)n1c(=O)[nH]c2c(c1=O)CCC2,-7.85 (active)
2,O=[N+]([O-])c1ccc2c(c1)Nc1nc3ccccc3nc1N2,-4.67 (active)
3,CCOc1cc(/C=N/NC(=O)c2cc(-c3ccccc3)nc3ccccc23)ccc1O,inactive
4,COc1ccc(-c2noc(C(C)NS(=O)(=O)c3ccc(NC(C)=O)cc3)n2)cc1 (configuration not stated),inactive
5,Cc1ccc(CNC(=O)C2CC(=O)N(C3CCCCCCC3)C2)cc1 (configuration not stated),inactive
6,CCCCC(=O)Nc1ccc2c(c1)C(=O)NC2=O,-4.77 (active)
7,Cc1no[n+]([O-])c1COc1ccccc1/C=C1\NC(=S)NC1=O,inactive
8,Oc1ccccc1C=NC1CCCCC1N=Cc1ccccc1O (configuration not stated),inactive
9,C/C(=N\NC(=O)Cc1ccc(F)cc1)c1ccc(F)cc1,-8.25 (active)
10,CCOc1ccc(NS(=O)(=O)c2ccc(C(=O)NC3CCN(Cc4ccccc4)CC3)cc2)cc1,inactive
11,CNC(=O)c1cccc2nc3ccccc3nc12,inactive
12,Cc1ccccc1NC(=O)CCOc1ccccc1,inactive
13,O=C(O)CN1c2cccc3cccc(c23)S1(=O)=O,inactive
14,COc1ccc(C(=O)NCc2nnc(SCC(=O)NC3=NCCS3)n2C)cc1,inactive
15,O=C(NCCCN1CCCC1=O)c1cccc(S(=O)(=O)NCc2ccccc2)c1,inactive
16,Cc1ccccc1NC(=O)C(C)c1ccc(-c2ccccc2)c(F)c1 (configuration not stated),inactive
17,O=C(C1CCN(S(=O)(=O)c2cnc[nH]2)CC1)N1CCN(Cc2ccc3c(c2)OCO3)CC1,-6 (active)
18,Cc1cc(Cl)ccc1NC(=S)NCCCN1CCCC1=O,inactive
19,Nc1nc(NCc2ccccc2)n(-c2ccccc2)n1,inactive
20,O=C(c1cccs1)C1C(c2ccc(Br)cc2)NC(=S)NC1(O)C(F)(F)F (configuration not stated),-6.04 (active)
21,Cc1ccccc1OCCC(=O)OCC(=O)NC(C)c1ccccc1 (configuration not stated),inactive
22,COC(=O)C(C(=O)Nc1cccc(C)n1)C1CCCCCC1 (configuration not stated),inactive
23,Cc1nnc(SCC(=O)Nc2ccc(S(=O)(=O)Nc3ccc(Cl)nn3)cc2)s1,inactive

row,SMILES,B-score
1,Cc1ccn2c(=O)nc(SCC(=O)NCc3ccc(F)cc3)nc2c1,inactive
2,Cc1cc(C)c(C#N)c(Nc2cccc(Br)c2)n1,inactive
3,Cc1c(CC(=O)NCC(=O)NCC(=O)O)c(=O)oc2cc3oc4c(c3cc12)CCCC4,inactive
4,CC(C)CNC(=O)COC(=O)/C=C/c1ccco1,inactive
5,COCC(C)NC(=O)c1ccc(Cl)c(Cl)c1 (configuration not stated),-8.76 (active)
6,CCCCn1c(=S)[nH]c2ccccc2c1=O,inactive
7,CNC(=O)c1csc(-c2ccccc2)n1,inactive
8,COc1ccc(C(=O)NC2CCCc3c2cnn3-c2cccc(C)c2C)c(OC)n1 (configuration not stated),-8.89 (active)
9,O=C(CSc1ncccn1)NC(=O)NCc1ccccc1,-6.78 (active)
10,C/C(CC(=O)NC(C)(C)C)=N\NC(=O)c1ccco1,inactive
11,CCOC(=O)CC1C(=O)NCCN1c1nc2c(C)cccn2c(=O)c1/C=C1\SC(=S)N(C(C)CC)C1=O (configuration not stated),inactive
12,COC1=C(N2CCOCC2)C(=O)c2ccccc2C1=O,inactive
13,O=S(=O)(CCc1nc2ccccc2o1)c1ccc(Cl)cc1,inactive
14,Cc1cccc(NC(=O)Cc2ccc(Br)cc2)n1,inactive
15,O=C(Cc1ccccn1)c1ccc(O)cc1O,-4.66 (active)
16,COC(=O)c1c(NC(=O)c2c(Cl)cnn2C)sc(C)c1C,-4.74 (active)
17,CCOCCCN1C(=O)C2C(C(=O)Nc3ccc(OCC)cc3)C3C=CC2(O3)C1C(=O)NC1CCCCC1 (configuration not stated),inactive
18,Cc1cc(OCCCCOc2ccc(C#N)cc2)ccc1[N+](=O)[O-],inactive
19,Cc1ccc([C@@H]2CC=C(C(=O)O)[C@H](c3cccc(Cl)c3)N2S(=O)(=O)c2ccc(C)cc2)cc1,inactive
20,O=c1c(Cl)c(NCc2ccc(F)cc2Cl)cnn1C12CC3CC(CC(C3)C1)C2,inactive
21,CCn1c(SCC(=O)Nc2ccc(C)cc2)nc2nc3c(cc2c1=O)CCCC3,inactive
